{"source": "PubChem BioAssay AID485346", "about": "(Sanford-Burnham Center for Chemical Genomics, 2010)", "note": "Hit rate of the full screen: of about 330,000 compounds, about 10,000 (3%) were called active.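 The calls were made as follows: active = inhibition of at least 50% at 8 µM in the primary screen; inactive = the rest.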 This excerpt belongs to a sample that is enriched for actives."}
{"biological_target": "Protein Mdm4 (Homo sapiens) + E3 ubiquitin-protein ligase Mdm2 (Homo sapiens) (UniProt O15151+Q00987)", "sequence (O15151 whole entry, looked up)": "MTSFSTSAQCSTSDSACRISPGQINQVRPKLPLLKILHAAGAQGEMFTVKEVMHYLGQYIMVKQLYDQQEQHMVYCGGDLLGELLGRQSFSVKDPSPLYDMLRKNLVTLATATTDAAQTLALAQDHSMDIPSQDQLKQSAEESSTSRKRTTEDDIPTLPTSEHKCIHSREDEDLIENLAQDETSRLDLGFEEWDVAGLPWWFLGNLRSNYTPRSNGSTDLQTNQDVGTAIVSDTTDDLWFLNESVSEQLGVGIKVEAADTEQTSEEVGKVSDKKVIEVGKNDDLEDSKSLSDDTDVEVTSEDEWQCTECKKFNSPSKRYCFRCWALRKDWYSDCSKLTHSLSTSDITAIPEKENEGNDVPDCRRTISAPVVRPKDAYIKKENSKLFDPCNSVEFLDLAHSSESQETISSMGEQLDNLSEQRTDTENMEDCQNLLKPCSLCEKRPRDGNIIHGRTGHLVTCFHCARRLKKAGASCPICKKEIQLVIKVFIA", "sequence (Q00987 whole entry, looked up)": "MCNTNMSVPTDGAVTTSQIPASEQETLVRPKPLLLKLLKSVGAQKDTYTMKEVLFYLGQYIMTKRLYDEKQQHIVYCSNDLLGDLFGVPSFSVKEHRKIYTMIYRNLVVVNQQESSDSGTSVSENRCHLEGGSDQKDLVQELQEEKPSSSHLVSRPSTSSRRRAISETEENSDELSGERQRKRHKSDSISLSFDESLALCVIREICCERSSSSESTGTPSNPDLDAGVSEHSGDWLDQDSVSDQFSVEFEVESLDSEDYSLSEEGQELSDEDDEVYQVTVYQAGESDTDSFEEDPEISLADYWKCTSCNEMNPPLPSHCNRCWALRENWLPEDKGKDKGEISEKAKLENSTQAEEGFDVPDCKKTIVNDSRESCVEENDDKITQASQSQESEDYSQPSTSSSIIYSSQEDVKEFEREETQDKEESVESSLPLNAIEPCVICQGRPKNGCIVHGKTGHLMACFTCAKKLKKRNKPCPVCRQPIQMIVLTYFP", "assay": "disruptors of Mdm2/MdmX RING complex – cell-based, luminescence, split luciferase, SaOS-2, uHTS, primary screen (AID 485346)", "settings": "SaOS-2 split-luciferase Mdm2/MdmX complementation, at 8 µM, hits give high values"}
{"molecule": "O=C(c1[nH]ncc1-c1ccc(Cl)cc1)C1CO1", "note": "(stereo not drawn)", "inhibition": "78.2% (active)"}
{"molecule": "N/C(=N\\OC(=O)c1ccc2c(c1)OCO2)c1ccc(Br)cc1", "inhibition": "84.4% (active)"}
{"molecule": "Cc1ccc(S(=O)(=O)N2CC(O)C[C@H]2C(=O)OCC(=O)Nc2ccc(N3CCOCC3)cc2)cc1C", "note": "(stereo partly drawn)", "inhibition": "31.1% (inactive)"}
{"molecule": "Oc1ccc(Br)cc1/C=N/Nc1ccccn1", "inhibition": "84.7% (active)"}
{"molecule": "CCOc1ccc(C2c3[nH]c4ccccc4c3CCN2Cc2cn(CC)nc2C)cc1", "note": "(stereo not drawn)", "inhibition": "12.1% (inactive)"}
{"molecule": "COc1ccc(/C=N/Nc2cc(N3CCOCC3)nc(C)n2)c(OC)c1", "inhibition": "19.1% (inactive)"}
{"molecule": "CCS(=O)(=O)c1ccc(C(=O)NC)c(Cl)c1Cl", "inhibition": "13.4% (inactive)"}
{"molecule": "COCCN1C(=O)N(c2ccc(Cl)cc2)C(=O)C1CC(=O)Nc1cc(OC)cc(OC)c1", "note": "(stereo not drawn)", "inhibition": "22.4% (inactive)"}
{"molecule": "Nc1nonc1-n1nnc(C(=O)N/N=C\\c2ccncc2)c1CN1CCCCC1", "inhibition": "3.58% (inactive)"}
{"molecule": "CSc1ccc(-c2c(C#N)c(N)nc3c2c(C)nn3-c2ccccc2)cc1", "inhibition": "40.5% (inactive)"}
{"molecule": "Nc1nnnn1CC(=O)N/N=C/c1ccc(-c2cccc(Cl)c2)o1", "inhibition": "0.676% (inactive)"}
{"molecule": "CCc1cccc(NC(=O)CCC(=O)O)c1", "inhibition": "3.13% (inactive)"}
{"molecule": "COc1cc(C2C(C#N)=C(N)Oc3n[nH]c(-c4ccccn4)c32)cc(OC)c1OC", "note": "(stereo not drawn)", "inhibition": "1.17% (inactive)"}
{"molecule": "CCN(CC)C(=O)c1nc[nH]c1C(=O)N(C)Cc1ccccc1", "inhibition": "-2.16% (inactive)"}
{"molecule": "CN(C(=O)CCN1C(=O)/C(=C/c2ccccc2F)SC1=S)C1CCS(=O)(=O)C1", "note": "(stereo not drawn)", "inhibition": "24.9% (inactive)"}
{"molecule": "CC(NC(=O)c1ccccc1F)c1cccc2ccccc12", "note": "(stereo not drawn)", "inhibition": "3.89% (inactive)"}
{"molecule": "COc1ccccc1C(=O)NN1C(=O)C2C3C=CC(O3)C2C1=O", "note": "(stereo not drawn)", "inhibition": "14.8% (inactive)"}
{"molecule": "CC(C)n1cnc2c(NCc3ccccc3)cc(OCC3CCN(C)CC3)cc21", "inhibition": "22.6% (inactive)"}
{"molecule": "O=C(CC1C(=O)NCCN1CC(c1ccccc1)c1ccccc1)NCC1CCOCC1", "note": "(stereo not drawn)", "inhibition": "15.7% (inactive)"}
{"molecule": "COc1ccc(/C=C/c2c(-c3cccc(C)c3)oc3ccc(-c4ccc5c(c4)OCO5)cc23)cc1", "inhibition": "6.97% (inactive)"}
{"molecule": "COc1ccccc1CCNC(=O)C1CCN(C(=O)/C=C/c2ccccc2)CC1", "inhibition": "-2.9% (inactive)"}
{"molecule": "COc1ccc(NC(=O)C(=O)NCC(=O)Nc2cccc(C(F)(F)F)c2)cc1", "inhibition": "12.2% (inactive)"}
{"molecule": "C=CCn1c(SCC(=O)NC)nnc1C12CC3CC(CC(C3)C1)C2", "inhibition": "10.2% (inactive)"}
{"molecule": "COCC1CCN(C(=O)C2CCC(=O)N(CC3CCCCC3)C2)CC1", "note": "(stereo not drawn)", "inhibition": "-3.42% (inactive)"}
{"molecule": "O=C(CC(O)(C(F)(F)F)C(F)(F)F)Nc1ccc(Cl)c(Cl)c1", "inhibition": "83.5% (active)"}
{"molecule": "COc1ccc(/C=C/c2noc(-c3ccccc3OC(C)=O)n2)cc1", "inhibition": "-61.9% (inactive)"}
{"molecule": "CC(=O)Nc1ccc(NC(=O)C(C)OC(=O)c2ccccc2C(=O)c2ccc(Cl)c([N+](=O)[O-])c2)cc1", "note": "(stereo not drawn)", "inhibition": "98.6% (active)"}
{"molecule": "COc1ccccc1C(=O)N1C(CC(=O)Nc2ccccc2C)C(=O)NC2CCCCC21", "note": "(stereo not drawn)", "inhibition": "10.2% (inactive)"}
{"molecule": "CCCOc1ccccc1C1CC(=O)Nc2cc3c(cc21)OCO3", "note": "(stereo not drawn)", "inhibition": "56% (active)"}
{"molecule": "CCOC(=O)/C(C#N)=C\\c1c(C)cc(C)c(COC(C)=O)c1C", "inhibition": "14.2% (inactive)"}
{"molecule": "C=C(C)C(=O)Nc1cccc(C2=NOC3(C2)C[C@H](C(N)=O)N(C(=O)C(c2ccccc2)c2ccccc2)C3)c1", "note": "(stereo partly drawn)", "inhibition": "16.4% (inactive)"}
{"molecule": "O=C(NCCCn1ccnc1)C(=O)NCC1OCCN1S(=O)(=O)c1cc(F)ccc1F", "note": "(stereo not drawn)", "inhibition": "-11.2% (inactive)"}
{"molecule": "COc1cccc(CNn2cn[nH]c2=S)c1OCc1ccccc1", "inhibition": "24.6% (inactive)"}
{"molecule": "Fc1ccc(N2N=C(c3cccs3)CC2c2ccco2)c(F)c1", "note": "(stereo not drawn)", "inhibition": "2.13% (inactive)"}
{"molecule": "Cc1nc2cc(C(F)(F)F)ccc2n1CCNc1nc(-c2cc(Cl)c(N)c(Cl)c2)cs1", "inhibition": "27.1% (inactive)"}
{"molecule": "O=C(CCNc1n[nH]c(=O)[nH]c1=O)N/N=C\\c1ccc(Br)cc1", "inhibition": "9.18% (inactive)"}
{"molecule": "COc1ccc(CCNC(=O)COC(=O)Cc2cccc(F)c2)cc1", "inhibition": "5.4% (inactive)"}
{"molecule": "NC(=O)c1c(NC(=O)CSc2nnc(-c3ccco3)n2N)sc2c1CCCC2", "inhibition": "22.2% (inactive)"}
{"molecule": "Cc1nonc1OCCn1nnnc1N", "inhibition": "6.95% (inactive)"}
{"molecule": "CC(=O)c1ccc(S(=O)(=O)N2CCN(c3nc4c(C)c(C)ccc4cc3C#N)CC2)cc1", "inhibition": "32.9% (inactive)"}
{"molecule": "O=c1c(/C=N/O)coc2ccc(Cl)cc12", "inhibition": "9.78% (inactive)"}
{"molecule": "Cc1ccc(Cn2c(=N)c(S(=O)(=O)c3ccc(C)cc3)cc3c(=O)n4ccccc4nc32)cc1", "inhibition": "21.6% (inactive)"}
{"molecule": "Cc1ccc(-n2[nH]c(C)c(/C=N/NC(=O)c3cccc([N+](=O)[O-])c3)c2=O)cc1C", "inhibition": "72.5% (active)"}
{"molecule": "O=C(Nc1nnc(-c2ccco2)o1)c1ccc(S(=O)(=O)N2CCOCC2)cc1", "inhibition": "-9.19% (inactive)"}
{"molecule": "N#Cc1ccc(C2=CC(=O)C[C@H](c3ccc(Cl)cc3)C2)cc1", "inhibition": "-22.1% (inactive)"}
{"molecule": "COCCCC1CCN(C(=O)C2CCC(=O)N(C3CCCCCC3)C2)CC1", "note": "(stereo not drawn)", "inhibition": "27.9% (inactive)"}
{"molecule": "CCOC(=O)CNc1nc2ccccc2n2c(C)nnc12", "inhibition": "1.6% (inactive)"}
{"molecule": "O=S(=O)([N-]c1nc2ccccc2nc1-[n+]1ccc(Cc2ccccc2)cc1)c1ccc(Br)s1", "inhibition": "71.9% (active)"}
{"molecule": "O=C(COC(=O)/C=C/c1cn(-c2ccccc2)nc1-c1cccnc1)Nc1ccc(Cl)cc1Cl", "inhibition": "61.3% (active)"}
{"molecule": "Cc1ccc(OCCOCCOc2ccc(Br)cc2/C=N\\NC(=O)c2ccncc2)cc1", "inhibition": "59.9% (active)"}
{"molecule": "COCc1nnc(NC(=O)c2ccc3c(c2)OCO3)s1", "inhibition": "-40.4% (inactive)"}
{"molecule": "Cc1cc(NCc2cccnc2)no1", "inhibition": "0.68% (inactive)"}
{"molecule": "c1ccc(C2CCC(N3CCC(N4CCCCC4)CC3)CC2)cc1", "note": "(stereo not drawn)", "inhibition": "91.3% (active)"}
